Only some compounds are listed: those with a hit (about 22% of all), similar ones and a draw of the others.
Pf growth 96h: Primary qHTS for delayed death inhibitors of the malarial parasite plastid, 96 hour incubation. P. falciparum luciferase reporter growth, 96 h. hit rate 6.9% among 320,000. Potency, µM (series often up to 28.7 µM), inactives show at the highest dose activity change, negative = inhibition, most hits filed as inhibitors. AID 504834, 2011; further: potency means the concentration at half of the fitted maximal effect; on the % scale 0 is the no-effect control and ±100 the full control effect
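Parasite growth measured via integrated firefly luciferase reporter in P. falciparum. Infected erythrocytes at 2% hematocrit, 0.05% parasitemia final were treated 96 hours at 37 C under 5% CO2, and luminescence was read.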
Cycloheximide cs: Cycloheximide Counterscreen for Small Molecule Inhibitors of Shiga Toxin. cell reporter, cycloheximide protein synthesis inhibition counterscreen. max response, %. hit rate 12% among 300,000. AID 2314, 2010; in the data active means max response mostly above about 13%, no sharp cut-off; inactive means mostly below about 14%; further: read at 38.3 µM for the half of the compounds with a filed dose; 0% is about no effect
LmPK inhibitor: qHTS Assay for Inhibitors of Leishmania Mexicana Pyruvate Kinase (LmPK) | Q27686 | purified LmPK, Kinase-Glo ATP luminescence, 1 h | Potency, µM (top dose mostly 57.5 µM), without a hit: at the highest dose activity change, negative = inhibition, usual class: inhibitors | hit rate 0.37% among 290,000; further: potency means the concentration at half of the fitted maximal effect; on the % scale 0 is the no-effect control and ±100 the full control effect
Target sequence (Q27686 whole entry, looked up): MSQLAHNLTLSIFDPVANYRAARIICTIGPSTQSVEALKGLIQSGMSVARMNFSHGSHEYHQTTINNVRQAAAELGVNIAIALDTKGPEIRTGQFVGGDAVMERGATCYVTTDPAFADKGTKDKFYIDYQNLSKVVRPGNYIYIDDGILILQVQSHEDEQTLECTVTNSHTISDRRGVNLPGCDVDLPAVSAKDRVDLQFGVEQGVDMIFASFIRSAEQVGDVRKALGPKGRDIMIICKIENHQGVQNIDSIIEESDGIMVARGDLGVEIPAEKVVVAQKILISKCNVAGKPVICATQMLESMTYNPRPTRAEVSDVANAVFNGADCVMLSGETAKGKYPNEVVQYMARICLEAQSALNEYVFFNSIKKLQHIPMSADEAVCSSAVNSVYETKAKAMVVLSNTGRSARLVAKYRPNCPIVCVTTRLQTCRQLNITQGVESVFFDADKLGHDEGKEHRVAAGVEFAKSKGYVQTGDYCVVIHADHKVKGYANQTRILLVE
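Pyruvate kinase activity monitored as ATP production (luciferase luminescence). Conditions: 0.1 nM enzyme, 0.5 mM PEP, 0.1 mM ADP, 1 h, RT; normalized against uninhibited and no-enzyme wells.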
Pf growth 48h: Primary qHTS for delayed death inhibitors of the malarial parasite plastid, 48 hour incubation | P. falciparum luciferase growth in erythrocytes, 48 h | Potency, µM (titrated, usually from 28.7 µM), without a hit: at the highest dose activity change, negative = inhibition, actives largely listed as inhibitors | hit rate 5.9% among 310,000; further: potency means the concentration at half of the fitted maximal effect; on the % scale 0 is the no-effect control and ±100 the full control effect
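Compounds are pin-transferred into medium, infected erythrocytes (2% hematocrit, 0.1% parasitemia final) are added, and plates sit one parasite generation at 37 C in 5% CO2. Detection reagent is then added and luminescence measured.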
Shiga inhibitor: A qHTS for Small Molecule Inhibitors of Shiga Toxin; Vero cells, Shiga toxin protein synthesis inhibition reporter; inhibition, % at 38.7 µM; hit rate 9.2% among 290,000; AID 2315, 2010; in the data active means inhibition mostly above about 28%, no sharp cut-off; inactive means mostly below about 43%; further: 0% is about no effect
* hit, by the source's call; i = inactive; ? = inconclusive; nt = no result given; [ ] = dose if it differs, or a comment. Unless noted, the call rests on the fitted dose curve; in most records, active means well fitted inhibition curve with a large enough effect; inconclusive means small, poorly fitted or top-dose-only effect, or another doubt; inactive means no such curve, though single readings can be large or run the other way.

SMILES	Pf growth 96h	Cycloheximide cs	LmPK inhibitor	Pf growth 48h	Shiga inhibitor
O=C(O)c1cc(S(=O)(=O)N2CCOCC2)ccc1N1CCCCC1	11%	-4	1%	-10%	-19
Cc1ccc(OCC2Cn3c(nc4c3c(=O)[nH]c(=O)n4C)O2)cc1C (configuration not stated)	32%	-6	13%	1%	-2
N#Cc1ccc2c(c1)C[C@]1(CCCCN3C(=O)c4ccccc4C3=O)Oc3cc(-c4ccccc4)oc(=O)c3[C@H]2O1	?	-1	-9%[11.5 µM]	?	i
CCC(C)(C)NC(=O)C(c1ccccc1Cl)N(C(=O)CCC(=O)Nc1cc(C)on1)c1ccc(NC(C)=O)cc1 (configuration not stated)	-1%	4	7%	-52%	-1
CCOC(=O)C(CC)Sc1nc2c(c(=O)[nH]c(=O)n2C)n1CCc1ccccc1 (configuration not stated)	12µM*	-2	-1%	10µM*	-19
O=C(c1cc2ccccc2oc1=O)N(Cc1cccs1)C1CCS(=O)(=O)C1 (configuration not stated)	nt	47*	-15%	-3%	144*
O=C(COC(=O)c1ccccc1O)Nc1ccc(N2CCOCC2)cc1	-19%	nt	nt	47%	nt
CCOC(=O)C1(C)NC(c2ccccc2F)C2C(=O)N(CC)C(=O)C21 (configuration not stated)	13%	4	2%	12%	-8
Cc1oc(-c2ccccc2F)nc1CS(=O)(=O)CC(=O)NC1CCCC(C)C1C (configuration not stated)	-13%	4	0%	20%	-1
CCn1c(=O)c(C(=O)NCCc2ccccc2)c(O)c2ccccc21	13%	1	1%	?	-2
COC(=O)/C=c1\[nH]c2nnc(C)n2c1=O	8%	1	1%	3%	-4
Cc1ccc(-c2nc(-c3nccc4ccccc34)oc2-c2ccccc2)cc1	?	22*	-6%	79%	98*
O=C(Nc1nc(-c2ccccc2)cs1)c1ccc(=O)[nH]c1	61%	24*	3%	28%	67*
Cc1nn2c(NCc3ccccn3)cc(C(C)(C)C)nc2c1-c1ccccc1	2.9µM*	-3	0%	4.7µM*	-11
CCCCNc1cc(F)nc(N)n1	-11%	-8	1%	17%	18
CCc1ccccc1Oc1ccc(S(=O)(=O)N2CCN(C)CC2)cn1	35%	nt	nt	61%	nt
COC(=O)c1cc(S(=O)(=O)Nc2cccc(-c3cnco3)c2)oc1C	0%	-3	1%	nt	3
Clc1cccc2c3c([nH]c12)CCNC3	0.59µM*	-1	3%	13%	-5
CCCC(c1nnnn1CC(=O)OCC)N(Cc1cc2c(C)cc(C)cc2[nH]c1=O)C1CCCC1 (configuration not stated)	nt	-4	-5%	13µM*	-6
COc1ccccc1NC(=O)C(=O)N1CCCC1	?	19*	2%	72%	60*
Cc1ccc2c(c1)N(C(=O)CCC(=O)NCc1cccnc1)CC(C)O2 (configuration not stated)	13µM*	-4	-2%	-9%	2
CS(=O)(=O)c1cccc(C(=O)OCC(=O)c2ccc3c(c2)OCCO3)c1	-4%	nt	nt	6%	nt
Oc1ccc(N=Nc2cccc(C(F)(F)F)c2)cc1C=Nc1ccc(N2CCOCC2)cc1	3.3µM*	-1	-1%	?	-14
CCCC(=O)NC(=S)Nc1ccc(N2CCOCC2)c(Cl)c1	12µM*	19*	3%	?	44*
COc1ccc(NC(=O)CSc2nc(N)cc(=O)[nH]2)cc1S(=O)(=O)N1CCCCC1	?	nt	nt	-1%	nt
SMILES	Pf growth 96h	Cycloheximide cs	LmPK inhibitor	Pf growth 48h	Shiga inhibitor
CC(C)Cc1cc(C(=O)Nc2ccc3c(c2)OCO3)no1	30%	36*	-1%	200%	72*
COc1ccccc1NC(=O)Cn1cnc2c(oc3nc4c(cc32)CCCC4)c1=O	?	-2	9%	?	-10
COc1ccccc1C1CCN(c2ccc(CO)cc2[N+](=O)[O-])CC1	4%	14*	0%	125%	18
Cc1sc2nc(-c3ccncc3)[nH]c(=O)c2c1-c1ccccc1	-3%	-6	4%	-2%	-6
COc1cccc(N2CC(NS(=O)(=O)c3ccc4ccccc4c3)CC2=O)c1 (configuration not stated)	0%	nt	nt	?	nt
Cc1cc(NC(=O)CS(=O)(=O)Cc2ccccc2)no1	-1%	-3	4%	8%	-2
CC(C)(N)C(=O)N[C@@H](Cc1cnc[nH]1)C(=O)N[C@H](Cc1ccc2ccccc2c1)C(=O)N[C@H](Cc1ccccc1)C(=O)N[C@@H](CCCCN)C(N)=O	nt	10	nt	nt	3
CCCn1c(N)c(C(=O)CSc2nc(C)cs2)c(=O)n(C)c1=O	9.3µM*	23*	-8%	-21%	9
CC(=O)Nc1ccc2nc(-c3ccccc3)cn2c1	234%	40*	-10%	246%	107*
CCOC(=O)c1c(CCl)nc2ccccc2c1C	?	10	3%	?	11
CC(C)CC(NC(=O)C(NC(=O)OC(C)(C)C)C(C)C)C(N)=O (configuration not stated)	9%	-4	-4%	0%	-7
Cc1ccc(C(=O)N/N=C\c2ccccc2[N+](=O)[O-])cn1	?	23*	-2%	19%	53
O=C(CSCc1ccccc1Br)Nc1ccccc1	?	27*	-8%	-16%	18
Cc1ccccc1-c1nsc(SCC(=O)Nc2ccc3c(c2)OCO3)n1	0%	33*	4%	?	35
CCCC(=O)Nc1cc(C(=O)O)ccc1S(=O)(=O)c1ccc(Cl)cc1	?	-4	-5%	3%	-17
C=CCn1c(COc2cc(C)ccc2C(C)C)nnc1SCC(=O)c1c(N)n(C)c(=O)n(C)c1=O	?	-4	-1%	-15%	-12
COc1cccc(OCC(=O)O/N=C(\N)c2ccncc2)c1	?	28*	1%	90%	59*
CC(Sc1nc2ccccc2c(=O)n1CC1CCCO1)C(=O)N(C)Cc1ccccc1 (configuration not stated)	10µM*	nt	nt	?	nt
COC(=O)C1(C)NC(c2ccc(F)cc2)C2C(=O)N(c3ccc(C)cc3)C(=O)C21 (configuration not stated)	2.3µM*	-1	4%	-1%	16
CC(=O)NC(CC(=O)OCC(=O)N1CCc2ccccc21)c1ccccc1 (configuration not stated)	-27%	-4	3%	nt	-3
Cc1cccn2c(=O)c(/C=C(\C#N)S(=O)(=O)c3ccccc3)c(Oc3ccc(Cl)cc3)nc12	12µM*	-3	5%	?	-3
CCCN1CCC(=O)N([C@H](CSc2ccc(Br)cc2)Cc2ccccc2)CC1	1.9µM*	-2	1%	?	-6

Screening results: PubChem, National Center for Advancing Translational Sciences (NCATS)
